# Compound activity deposited in PubChem BioAssay by several laboratories.
# CYP2C19 activ = cytochrome P450 2C19 (human) activation | P33261 | recombinant CYP2C19, luciferin-H EGE luminescence; stronger effect = higher value; 0 = fully inhibited enzyme, 1 = untreated enzyme | activation factor at 5 µM | 96,000 tested, under 10 active;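 active = activation factor of at least 2 at 5 µM in the primary screen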;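 also: 0 = wells with 2.5 mM tranylcypromine and 1 = vehicle-only wells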
# CYP2C9 act = CYP2C9 (human) activation; AID 1024; 96,000 compounds, 1.4% hits; recombinant CYP2C9, luciferin-H conversion, luminescence; stronger effect = higher value; factor 1 = untreated enzyme, 0 = blocked; activation factor at 5 µM;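 active = activation factor of 2 or more for CYP2C9 at a 5 µM dose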;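 also: 0 = sulfaphenazole-blocked wells and 1 = vehicle-only wells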
# Target sequence (P11712 whole entry, looked up): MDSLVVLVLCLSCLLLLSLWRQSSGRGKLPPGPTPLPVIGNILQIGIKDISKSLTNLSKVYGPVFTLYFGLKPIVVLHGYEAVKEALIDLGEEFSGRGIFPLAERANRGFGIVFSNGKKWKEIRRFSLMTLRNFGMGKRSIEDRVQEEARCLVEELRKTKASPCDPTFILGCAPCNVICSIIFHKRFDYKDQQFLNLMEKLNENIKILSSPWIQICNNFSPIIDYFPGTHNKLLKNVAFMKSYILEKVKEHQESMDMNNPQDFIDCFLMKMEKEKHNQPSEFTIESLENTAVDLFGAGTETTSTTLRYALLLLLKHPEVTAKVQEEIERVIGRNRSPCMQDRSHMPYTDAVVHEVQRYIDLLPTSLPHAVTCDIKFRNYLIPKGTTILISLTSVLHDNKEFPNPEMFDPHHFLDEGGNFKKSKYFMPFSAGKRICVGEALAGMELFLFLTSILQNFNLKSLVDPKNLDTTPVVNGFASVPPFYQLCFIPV
# CYP2C9 inhib = human CYP2C9 inhibition; CYP2C9 Supersomes, luciferin-H conversion, luminescence; inhibition, % at 5 µM; 96,000 compounds, 20% hits;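 active = blocking of liver enzyme CYP2C9 beyond about 50% at 5 µM, limit read from the data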
# CYP2C19 inh = blocks human cytochrome P450 2C19. P33261. CYP2C19 Supersomes, luciferin-H EGE luminescence, 30 min. inhibition, % at 5 µM. 96,000 compounds, 21% hits;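 active = CYP2C19 inhibition above a set limit at 5 µM in the primary screen, cut at about 50% in these data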;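 also: plate controls were negative control wells for no effect and 2.5 mM tranylcypromine positive control for full effect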
# EphB4 antag = blocks human EphB4 binding to ephrin-B2 | EphB4 LBD / TNYL-RAW-Alexa532 peptide, fluorescence polarization | 97,000 compounds, 0.15% hits | P54760 | inhibition, % at 7 µM | AID 720;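 active = inhibition above the screen-wide mean inhibition plus 3 SD, cut at about 15% in these data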;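 also: 0% = DMSO wells and 100% = excess unlabeled TNYL-RAW peptide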
# * hit, by the source's call; · = no result shown. Only some compounds are listed: those with a hit (about 27% of all), similar ones and a draw of the others.
SMILES,CYP2C19 activ,CYP2C9 act,CYP2C9 inhib,CYP2C19 inh,EphB4 antag
C#CC[N+]1(CC#Cc2ccc(C#CC[N+]3(CC#C)CCOCC3)cc2)CCOCC1,·,·,·,·,-3.0
O=C(COC(=O)c1ccc(Br)o1)Nc1nc2ccccc2s1,0.7,0.6,42.2,32.5,·
O=C(O)CN(Cc1ccccc1)S(=O)(=O)c1ccc(F)cc1,1.2,0.5,47.0,-15.4,6.8
Cn1c(CNC(=O)c2ccccc2)nnc1SCC(=O)N1CCN(c2ccccc2)CC1,·,·,·,·,3.8
CC(C)Cc1ccc(C#N)c(SCC(N)=O)n1,0.4,0.7,26.0,61.3*,0.1
CCc1cc(C)cc(OCCNC(=O)c2cncc(Br)c2)c1,0.3,0.8,23.1,71.6*,-0.3
COc1ccc(Br)cc1C1N2CC3(C)CN1CC(C)(C2)C3=O (stereo unspecified),0.2,1.1,-5.3,77.3*,-4.5
CC(C)CNS(=O)(=O)c1ccc(S(=O)(=O)N2CCCN(Cc3ccccc3)C2)cc1,0.5,0.7,28.3,50.0*,-1.7
Cn1ccnc1SCC(=O)NC1CCCCC1,0.1,1,-4.6,91.9*,2.6
COc1ccc(-c2noc(CCC(=O)NCc3cc(Br)ccc3OC)n2)cc1,0.7,1,0.5,27.6,-1.9
Cc1ccc(S(=O)(=O)CCc2nnc(NC(=O)COc3cccc(C)c3)s2)cc1,1,0.9,5.0,-4.1,-1.2
Cc1ccccc1C(=O)/C=C1/c2ccccc2CC(C)(C)N1C,0.6,0.4,57.5*,41.1,-0.1
C=CCOC(=O)/C(=C\c1ccc(OC)cc1)NC(=O)c1ccco1,0.4,0.7,28.9,55.0*,-10.8
COc1ccc(-n2nnc3c(SCC(=O)NCC4CCCO4)ncnc32)cc1 (stereo unspecified),1,0.7,27.2,-3.0,-3.6
CCc1c(C#N)c(SCCC(=O)Nc2ccc(OC)cc2)nc2c1C(=O)CC(C)(C)C2,0.2,0.2,83.5*,83.0*,1.0
CSc1ccccc1N=Cc1nc(-c2ccccc2)oc1O,0.3,0.9,6.8,68.2*,-8.3
CCN(CC)CCNC(=O)CCCCn1c(=S)[nH]c2c([nH]c3ccc(OC)cc32)c1=O,0.9,0.8,16.8,9.2,2.0
Cc1nnc(NC(=O)CSc2nnc3scc(-c4ccc(C)c(C)c4)n23)s1,0.9,0.7,33.1,8.9,-4.8
Cc1ccc(CC(=O)NCC(C)C)cc1,0.2,0.8,15.3,79.3*,4.2
Cc1cc(C(F)F)n2ncc(C(=O)NCc3ccccc3C(F)(F)F)c2n1,1.1,1.1,-10.8,-14.7,0.1
CCOC(=O)C1CCCN(C(=O)c2sc3nc(-c4ccc(F)cc4)cn3c2C)C1 (stereo unspecified),0.8,0.7,27.8,21.3,1.7
O=C(CN1C(=O)C2(OCCO2)c2ccccc21)c1ccc(Cl)cc1,·,·,·,·,0.3
O=C(Cc1ncc(C(F)(F)F)cc1Cl)N1CCN(c2ccc(F)cc2)CC1,0.5,3.5*,-248.5,51.3*,-0.3
Cc1onc(-c2ccncc2)c1C(=O)O,1.1,0.9,10.6,-8.8,9.9
C/C(N)=C(/C#N)C(=O)COC(=O)c1cc(C)n(-c2ccc(F)cc2)c1C,0.4,0.6,42.5,58.9*,6.8
SMILES,CYP2C19 activ,CYP2C9 act,CYP2C9 inhib,CYP2C19 inh,EphB4 antag
Cc1cccc(OCCSc2nnc(-c3ccoc3C)n2C)c1,0,0.4,57.5*,97.6*,3.6
CCNc1nc(NCC)nc(Nn2cnnc2)n1,1,1.1,-12.1,2.1,-4.7
OCCCc1nc2ccccc2n1CCOc1ccccc1,0.2,0.6,42.1,84.1*,5.1
O=C1C2CC=CCC2C(=O)N1Cc1ccccc1 (stereo unspecified),·,·,·,·,2.2
CN(C(=O)c1ccncc1)C1CC(C)(C)N(O)C(C)(C)C1,0,0.9,8.4,96.1*,-2.5
COc1ccc(Cl)cc1N1Cc2ccccc2C1,0.9,0.7,27.0,14.3,0.8
O=C(COC(=O)c1cccc(Oc2ccccc2)c1)NCc1ccco1,0.9,0.8,24.6,14.3,1.6
CCCn1nnc(NC(=O)c2cccc(Cl)c2)n1,·,·,·,·,-0.3
CCn1cc(/C=C2\SC(=O)N(CC(=O)Nc3ccc4c(c3)OCO4)C2=O)c2ccccc21,1,0.9,14.6,1.8,-0.2
CC(=O)Oc1ccc(N(C(C)=O)S(=O)(=O)c2cccs2)c2ccccc12,0.1,0.5,49.0,88.5*,9.1
CC(=O)Nc1ccc(NC(=O)C2CCN(c3c(Cc4ccccc4)c(C)nc4ncnn34)CC2)cc1,·,·,·,·,-6.6
